Sampled rows, rich in hits. Any-hit rate of the full collection: about 3.1%.
FGF22 binding: FGF22 (human) thermal shift binding. Q9HCT0. recombinant FGF22 thermal shift, SYPRO orange fluorescence; percent of sucrose octasulfate shift, DMSO zero. activity (Tm shift, normalised), % at 9.99 µM. 340,000 compounds, 1.5% hits. AID 651658;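 active = mean Tm shift, scaled 0 neutral to 100 positive control, at about 1.3% or above, every replicate too, limit read from the data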
Target sequence (Q9HCT0 whole entry, looked up): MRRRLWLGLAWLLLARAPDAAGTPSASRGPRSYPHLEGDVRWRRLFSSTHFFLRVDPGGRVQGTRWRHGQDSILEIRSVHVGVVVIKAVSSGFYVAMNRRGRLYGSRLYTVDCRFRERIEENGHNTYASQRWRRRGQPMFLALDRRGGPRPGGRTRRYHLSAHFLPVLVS
SIRT5 inh: inhibitors of human sirtuin-5 desuccinylase; Purified SirT5, succinyl-peptide AMC, trypsin-coupled fluorescence; inhibition, % at 15 µM; AID 652115; 330,000 compounds, 1.1% hits; Q9NXA8; in the data active = inhibition above about 15%
ERAP1 inh: inhibitors of human ERAP1 aminopeptidase | Q9NZ08 | recombinant ERAP1, Leu-AMC fluorescence, 60 min | AID 652197 | 340,000 compounds, 0.15% hits | inhibition, % at 10.7 µM;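 active = mean replicate inhibition of at least 30%, or all replicates individually reaching that 30% level; inactive = mean below 30% and not every replicate reaching it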
CASP6 VEID inh: blocks human caspase-6 cleavage activity; P55212; purified caspase-6, Z-VEID-R110 cleavage fluorescence; inhibition, % at 12.5 µM; 350,000 compounds, 0.53% hits; AID 686996;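 active = mean inhibition across replicates at least about 35%, with every replicate also reaching that limit, limit read from the data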
Target sequence (P55212 24-179 limits assumed): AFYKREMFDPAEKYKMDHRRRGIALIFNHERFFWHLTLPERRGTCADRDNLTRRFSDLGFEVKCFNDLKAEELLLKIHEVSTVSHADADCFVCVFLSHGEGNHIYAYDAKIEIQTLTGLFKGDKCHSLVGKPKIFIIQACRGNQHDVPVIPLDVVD
Target sequence (P55212 194-293 limits assumed): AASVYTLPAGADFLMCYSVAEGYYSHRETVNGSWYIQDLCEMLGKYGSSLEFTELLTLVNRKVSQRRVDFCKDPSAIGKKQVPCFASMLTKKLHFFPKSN
Each line names hits and unclear results; the compound was inactive in the other large screens.

Cc1cc(S(=O)(=O)NC2CCCCC2)ccc1OCC(=O)NCC1CCCO1 (stereo not given)	none
Cc1c(Cl)cnc(NC(=O)COC(=O)/C=C/c2ccco2)c1Cl	none
CN1OC[C@@H]2CN(C(=O)CCc3ccccc3)[C@H](c3cccc(N4CCOCC4)c3)C[C@@H]21	none
COc1ccc(C(c2c(NC(=O)c3ccco3)sc(C)c2C)N2CCOCC2)cc1 (stereo not given)	CASP6 VEID inh 55
C=CC[C@@H](CC(=O)N(CCO)Cc1ccccc1)C(=O)N[C@H](COC(=O)[C@@H](CC=C)CC(=O)OC(C)(C)C)Cc1c[nH]c2ccccc12	none (no result: SIRT5 inh, ERAP1 inh)
COc1cccc(-c2cnc3c(c2)C(=O)N([C@@H](C)CO)C[C@@H](C)[C@@H](CN(C)Cc2ccc(F)cc2)O3)c1	none
C[C@@H]1CN([C@H](C)CO)C(=O)CCCn2cc(nn2)CO[C@H]1CN(C)C(=O)CCC(F)(F)F	none
COc1cccc(NC(=O)CSc2nnc(-c3ccco3)c(-c3ccco3)n2)c1	CASP6 VEID inh 43
CO[C@@H]1CN(C)C(=O)c2cc(NC(=O)CC(F)(F)F)ccc2OC[C@H](C)N(S(=O)(=O)c2cn(C)cn2)C[C@@H]1C	SIRT5 inh 16
CCC(=O)N1C[C@H](C)[C@@H](OC)CN(C)C(=O)c2ccc(NC(=O)Nc3ccccc3)cc2OC[C@H]1C	none
C=CCOc1cccc(CNCCCN2CCOCC2)c1	FGF22 binding 43.5
COc1ccc(C#Cc2ccc3c(c2)[C@]2(C(=O)N3)[C@H](C(=O)N3CCc4cc(OC)c(OC)cc4C3)[C@H]3C(=O)O[C@H](c4ccccc4)[C@H](c4ccccc4)N3[C@@H]2c2ccc(OCCO)cc2)cc1	none
O=C1CN(C(=O)/C=C/c2ccco2)c2ccccc2N1	FGF22 binding 44
O=C(NCC1CCCO1)c1cccc(NS(=O)(=O)c2ccccc2)c1 (stereo not given)	none (no result: FGF22 binding)
O=C(NC1CCCCC1)C1CCC(=O)N(C2CC2)C1 (stereo not given)	none
CO[C@H]1CN(C)C(=O)c2cc(NC(=O)CC(F)(F)F)ccc2OC[C@H](C)N(C(C)=O)C[C@@H]1C	SIRT5 inh 16
COc1ccccc1-c1cnc2c(c1)C(=O)N([C@H](C)CO)C[C@H](C)[C@@H](CN(C)Cc1ccc(F)cc1)O2	none
CCOCc1[nH]c(=S)[nH]c(=O)c1Cc1ccc(OCC)cc1	FGF22 binding 43
C[C@@H]1CCCCO[C@@H](CN(C)C(=O)Nc2cccc3ccccc23)[C@H](C)CN([C@@H](C)CO)C(=O)c2cc(NS(=O)(=O)c3cn(C)cn3)ccc2O1	none (no result: SIRT5 inh, ERAP1 inh, CASP6 VEID inh)
COc1ccc2c(C=O)cn(C)c2c1	FGF22 binding 43
C=CC[C@H](CC(=O)N(CCO)Cc1ccccc1)C(=O)N[C@@H](COC(=O)[C@H](CC=C)CC(=O)OC(C)(C)C)Cc1c[nH]c2ccccc12	SIRT5 inh 27
CC1(C)CC(NC(=O)C2CCC(=O)N(C3CC3)C2)CC(C)(C)C1 (stereo not given)	SIRT5 inh 36
COc1cc(C(Nc2ccccn2)c2c(NC(=O)c3ccco3)sc(C)c2C)cc(OC)c1OC (stereo not given)	FGF22 binding 44
CC(C)N1CCN(Cc2cccs2)CC1CCO (stereo not given)	none
CCc1nc(NC(=O)NS(=O)(=O)c2ccccc2C(=O)OC)nc(OC)n1	FGF22 binding 43
O=C(O)c1ccccc1-c1ccc(C=c2sc3nc4cc(Br)cnc4n3c2=O)o1	SIRT5 inh 30 (no result: CASP6 VEID inh)
Cc1nc(-c2cccc(NC(=O)Cc3ccccc3)c2)cs1	FGF22 binding 43
CCC(=O)N1C[C@H](C)[C@@H](OC)CN(C)C(=O)c2cc(NC(=O)Nc3cccc(F)c3)ccc2OC[C@@H]1C	none
Cc1ccc(-c2ccc3c(c2)O[C@@H](CN(C)Cc2ccccc2)[C@@H](C)CN([C@@H](C)CO)S3(=O)=O)cc1	SIRT5 inh 32
CC1(C)CC(=O)/C(=C(\O)CCCN2C(=O)c3ccccc3C2=O)C(=NCC(=O)O)C1	none
CCc1ccc(OCc2cccc(C(=O)N/N=C\c3cnn(C)c3C)c2)cc1	none
O=S(=O)(c1cccc2cccnc12)N1CCN(c2ccc(F)cc2)CC1	CASP6 VEID inh 42
O=C1O[C@@H](c2ccccc2)[C@@H](c2ccccc2)N2[C@@H](c3ccccc3OCCO)[C@]3(C(=O)Nc4ccccc43)[C@@H](C(=O)O)[C@H]12	CASP6 VEID inh 35.6
CO[C@@H]1CN(C)C(=O)c2ccc(NS(C)(=O)=O)cc2OC[C@@H](C)N(CCC(F)(F)F)C[C@@H]1C	none (no result: FGF22 binding)
COc1ccc(N(C)S(=O)(=O)c2ccc(C)cc2)c([N+](=O)[O-])c1	none (no result: SIRT5 inh)
COc1ccccc1C#Cc1ccc2c(c1)[C@@H]1[C@@H](CCN1C(=O)Cc1ccccc1)[C@H](CO)N2	none (no result: FGF22 binding)
CC1=C(C(=O)Nc2ccccc2)C(c2ccccc2[N+](=O)[O-])NC(=O)N1 (stereo not given)	FGF22 binding 43
CC(C)NC(=O)N(C)C[C@H]1Oc2cc(Br)ccc2S(=O)(=O)N([C@@H](C)CO)C[C@@H]1C	none
C=CCNC(=O)c1ccccc1NC(=O)COc1ccc(OC)cc1	FGF22 binding 44
O=C(C[C@H]1C[C@@H]2c3cc(NC(=O)c4cccnc4)ccc3O[C@@H]2[C@@H](CO)O1)NCCN1CCCCC1	none
O=C(CN1C(=O)NC(c2ccccc2)(c2ccccc2)C1=O)Nc1ccc(N2CCOCC2)cc1	none (no result: SIRT5 inh)
Cc1cccc(N2CCN(C(=O)CCN3C(=O)C4C5C=CC(C5)C4C3=O)CC2C)c1 (stereo not given)	FGF22 binding 44
CCCCN(CC)CCCNC(=O)c1cn(CC)c2ccc(S(=O)(=O)N3CCc4ccccc4C3)cc2c1=O	FGF22 binding 43
O=C(C=Cc1ccco1)c1ccco1	CASP6 VEID inh 56
C[C@@H]1CCCCO[C@@H](CN(C)C(=O)Cc2ccccc2)[C@H](C)CN([C@@H](C)CO)C(=O)c2cc(NC(=O)Nc3cccc4ccccc34)ccc2O1	none
CCN(Cc1cnn(C)c1)C(=O)c1ccc(OC2CCN(S(=O)(=O)N(C)C)CC2)cc1	FGF22 binding 43.7
COc1ccc(NC(=O)c2nc[nH]c2C(=O)N(C)CCO)cc1	FGF22 binding 42.9 (no result: SIRT5 inh)
CCOC(=O)C1(CCCc2ccccc2)CCN(Cc2nccn2CC)CC1	FGF22 binding 43
CCCCCCCC[n+]1cccc(C(=O)N(CC)CC)c1	FGF22 binding 43
O=C(N[C@H]1C=C[C@@H](CC(=O)N2CCc3ccccc3C2)O[C@H]1CO)C1CCOCC1	none (no result: FGF22 binding)
Cc1ccc(C(=O)O/N=C(\N)c2ccccn2)c(C)c1	none
COc1ccccc1N(C(=O)CCl)c1cn(C(C)=O)c2ccccc12	none (no result: ERAP1 inh)
COc1ccc(C(=O)N2C[C@@H]3[C@H](c4ccccc42)[C@@H](CO)N3C(=O)c2ccc(F)cc2)cc1	none (no result: FGF22 binding)
COC(=O)c1cc(OC)c(OC)cc1NC(=O)c1csc(C)c1	none
COc1ccc2c3c(n(C)c2c1)[C@H](CO)N(C(=O)C1CCOCC1)CC31CCN(C(=O)Nc2cccc(F)c2)CC1	none
C[C@H](O)C#Cc1ccc2c(c1)O[C@@H](CN(C)Cc1ccc(-c3ccccc3)cc1)[C@H](C)CN([C@H](C)CO)S2(=O)=O	SIRT5 inh 27.8
CS(=O)(=O)N1CC2(C1)[C@@H](c1ccccc1)[C@@H](CO)N2Cc1ccccn1	none
O=C(Nc1ccc(-c2nc3ccccc3[nH]2)cc1)C1CCCO1 (stereo not given)	FGF22 binding 8.6
CCCc1cn(CC[C@@H]2CC[C@H](NS(=O)(=O)c3ccc(-c4ccccc4)cc3)[C@H](CO)O2)nn1	none
Cc1ccc(S(=O)(=O)Nc2ccc3c(c2)C(=O)N([C@@H](C)CO)C[C@@H](C)[C@H](CN(C)S(=O)(=O)c2cccs2)OCCCC[C@@H](C)O3)cc1	none
C[C@H]1CN([C@@H](C)CO)C(=O)c2cc(NS(=O)(=O)c3ccc(F)cc3)ccc2O[C@H]1CN(C)Cc1ccccc1	none

Screens: PubChem, Broad Institute
